UDG counter = Primary qHTS assay for inhibitors of Activation Induced Cytidine Deaminase (AID): UDG Counterscreen signal. FRET deamination/UDG coupled assay, UDG read, 4 h. Uracil-DNA glycosylase. 91,000 compounds, 0.14% hits. AID 1347430, 2020. Potency, µM (titrated, usually from 115 µM), without a hit: at the highest dose activity change, negative = inhibition, actives largely listed as inhibitors; note: nearly all actives have a fitted effect of over 65% in size
AID inh = Primary qHTS assay for inhibitors of Activation Induced Cytidine Deaminase (AID): AID signal; AID deamination FRET fluorescence, UDG-coupled, 4 h; Single-stranded DNA cytosine deaminase (Homo sapiens), Q9GZX7; Potency, µM (doses to about 115 µM), actives largely listed as inhibitors; AID 1347428, 2020; 91,000 compounds, 0.32% hits; note: nearly all actives have a fitted effect of over 25% in size
Target sequence (Q9GZX7 whole entry, looked up): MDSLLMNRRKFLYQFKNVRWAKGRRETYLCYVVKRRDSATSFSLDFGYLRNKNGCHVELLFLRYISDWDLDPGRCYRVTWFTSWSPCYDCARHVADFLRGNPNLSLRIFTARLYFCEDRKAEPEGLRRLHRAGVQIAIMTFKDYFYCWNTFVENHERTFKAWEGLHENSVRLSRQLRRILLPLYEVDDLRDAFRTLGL
Numbers without * were called inactive; i = inactive; ? = inconclusive. Shown are actives, neighbours in structure and some others; about 0.4% of the full set was active somewhere. Calls come from the whole dose curve; as a rule, active = well fitted curve in the direction sought with a large enough effect; inconclusive = small, poorly fitted or top-dose-only effect, or another doubt; inactive = no such curve, though single readings can be large; an effect the other way counts as inactive or inconclusive. % is set by controls: 0 for no effect and ±100 for the full control effect; potency is the fitted concentration of half-maximal effect.

SMILES	UDG counter	AID inh
Cc1cccc(/C=C/c2nc3ccccc3c(=O)n2-c2cccc(O)c2)c1	1%	i
O=c1c2ccccc2nc(/C=C/c2cccc3ccccc23)n1-c1ccccc1Cl	89µM*	?
COc1ccc2[nH]c(C)c(CCNCCC3=C(C)CCCC3(C)C)c2c1	-3%	i
CN(C)c1ccc(-[n+]2ccc(-c3cc[n+](-c4ccc(N(C)C)cc4)cc3)cc2)cc1	-20%	?
CCCC12CN3CC(C)(CN(C1)C3c1c(C)[nH]c(=O)[nH]c1=O)C2=O (configuration not stated)	-29%	10µM*
CCCCC12CN3CC(C)(CN(C1)C3c1ccccn1)C2=O (configuration not stated)	2%	i
c1cncc(CNCCN2CCCC2)c1	5%	i
COc1ccc(OC)c(C(c2c(O)c3ccccc3oc2=O)c2c(C)n(C)n(-c3ccccc3)c2=O)c1 (configuration not stated)	-3%	i
NCC(O)c1cc(O)c(O)cc1F (configuration not stated)	-4%	50µM*
N#Cc1ccc(NC(=O)CSc2ccc3c(c2)OCCCO3)cc1Cl	11%	i
O=c1oc2ccccc2c(O)c1C(c1cccc(O)c1)c1c(O)c2ccccc2oc1=O	-3%	50µM*
C[C@@H]1[C@@H]2Cc3ccc(O)cc3[C@@]1(C)CCN2CC1CC1	0%	i
COc1ccc(-n2c(/C=C\c3ccccc3F)nc3ccccc3c2=O)c(OC)c1	79µM*	?
N[C@@H](CCl)C(=O)O	-4%	i
Cc1cc2ccccc2n1CC(=O)NCC1(CC(=O)O)CCCCC1	4%	i
NC(Cc1cc(O)c(O)cc1O)C(=O)O (configuration not stated)	-2%	14µM*
CC(NC(C)c1ccc(Cl)cc1)C(=O)c1c[nH]c2ccccc12 (configuration not stated)	3%	i
Cc1cc(C)cc(N2C(=O)NC(=O)C3(Cc4cc(C)ccc4N(C)C3)C2=O)c1 (configuration not stated)	4%	i
